In all, about 140,000 sequences were measured (“enrichment ratio after two sorts for PhoP signalling”: median about 0, highest 2% from about 11 on). Shown is part of a subset that was picked to be rich in the highest values.
B1: PhoQ; a variant is named by its letters at X, in order, P23837 (parent)
chain: MKKLLRLFFPLSLRVRFLLATAAVVLVLSLAYGMVALIGYSVSFDKTTFRLLRGESNLFYTLAKWENNKLHVELPENIDKQSPTMTLIYDENGQLLWAQRDVPWLMKMIQPDWLKSNGFHEIEADVNDTSLLLSGDHSIQQQLQEVREDDDDAEMTHSVAVNVYPATSRMPKLTIVVVDTIPVELKSSYMVWSWFIYVLSANLLLVIPLLWVAAWWSLRPIEALAKEVRELEEHNRELLNPATTRELTSLVRNLNRLLKSERERYDKYRTTLTDLTHSLKTPLXXLQXXLRSLRSEKMSVSDAEPVMLEQISRISQQIGYYLHRASMRGGTLLSRELHPVAPLLDNLTSALNKVYQRKGVNISLDISPEISFVGEQNDFVEVMGNVLDNACKYCLEFVEISARQTDEHLYIVVEDDGPGIPLSKREVIFDRGQRVDTLRPGQGVGLAVAREITEQYEGKIVAGESMLGGARMEVIFGRQHSAPKDE

Variants of: B1
Assay: enrichment ratio after two sorts for PhoP signalling (ratio (wild type AVST 3.29)); higher = more functional
Conditions: with PhoP (E. coli)

Variant	enrichment ratio
TVQC	4.14
FEAI	≤ 0.25
LSQY	≤ 0.25
YALI	13.3
NALI	4.49
KALI	≤ 0.25
GALS	5.05
GALI	14.1
GALA	2.12
ITLI	8.76
KQLI	≤ 0.25
GTLI	15.8
GYLI	0.357
SALI	12.2
IILI	≤ 0.25
ERQV	≤ 0.25
LRKP	≤ 0.25
KPPH	≤ 0.25
TPRP	≤ 0.25
FDPD	≤ 0.25
PKVE	≤ 0.25
RSAQ	≤ 0.25
HALI	12.2
LTLI	0.384
TTLI	12.4

Variant	enrichment ratio
HFLI	≤ 0.25
CTLI	≤ 0.25
HALA	≤ 0.25
LMQH	≤ 0.25
KFYQ	≤ 0.25
CSGS	≤ 0.25
WWST	≤ 0.25
FRNI	≤ 0.25
TVQN	12.1
TVQQ	12.6
SPQV	≤ 0.25
SPQN	≤ 0.25
PVQV	≤ 0.25
TVQV	12.7
FVQK	≤ 0.25
SPQQ	≤ 0.25
TVQK	15.5
NVQK	≤ 0.25
PVQQ	≤ 0.25
TVEN	≤ 0.25
DRLY	≤ 0.25
RFEM	≤ 0.25
RQMN	≤ 0.25
HNHV	≤ 0.25
THPW	≤ 0.25

Variant	enrichment ratio
LWEP	≤ 0.25
VYIW	≤ 0.25
GCNG	≤ 0.25
ANGM	21.9
AHGH	≤ 0.25
ARGM	≤ 0.25
ANGH	11.6
ANDS	≤ 0.25
ARVA	≤ 0.25
ANGD	≤ 0.25
ANDM	≤ 0.25
ANVM	14.9
ANGP	≤ 0.25
ARVM	14.7
ANGR	≤ 0.25
SWFD	≤ 0.25
HSAA	≤ 0.25
FPVD	≤ 0.25
VQYV	≤ 0.25
DVLV	≤ 0.25
PCEH	≤ 0.25
WFYE	≤ 0.25
LTRP	≤ 0.25
YRLF	≤ 0.25
ANNM	12.9

Variant	enrichment ratio
ANCK	6.46
ANPM	≤ 0.25
RPWW	≤ 0.25
HFCW	≤ 0.25
QNGV	22.1
QNGD	≤ 0.25
QRGV	≤ 0.25
QNHV	≤ 0.25
QNYM	≤ 0.25
QNGM	16
EKNQ	≤ 0.25
NNYE	≤ 0.25
HMKK	≤ 0.25
DNAG	≤ 0.25
FMVV	≤ 0.25
MREV	≤ 0.25
HMSI	≤ 0.25
QCTL	≤ 0.25
YHCQ	≤ 0.25
THCQ	14.3
SHCQ	21.1
VHCQ	≤ 0.25
SHCI	6.63
SHCA	2.47
PQRE	≤ 0.25

Variant	enrichment ratio
TLYI	0.826
RITC	≤ 0.25
RFYH	≤ 0.25
FWFN	≤ 0.25
ERAC	≤ 0.25
SPAL	≤ 0.25
SKRL	≤ 0.25
SKNL	≤ 0.25
RIAL	≤ 0.25
KYAL	≤ 0.25
SQAL	7.54
SIAL	15.1
SFAL	≤ 0.25
SAAL	12.8
SKAL	12.2
SRAL	≤ 0.25
SNAL	12.1
ETHL	≤ 0.25
VYRH	≤ 0.25
PVYN	≤ 0.25
RLWM	≤ 0.25
LPNQ	≤ 0.25
YSKE	≤ 0.25
NNAF	≤ 0.25
TTGS	8.05

Variant	enrichment ratio
WDHH	≤ 0.25
GVIH	≤ 0.25
QAPP	≤ 0.25
TIAL	12.9
WIAL	≤ 0.25
TTAL	18.4
MTAL	5.98
QEAL	≤ 0.25
ITAL	0.733
SLAL	10.6
YTAL	≤ 0.25
STAL	11.5
NIAL	1.57
NSAL	≤ 0.25
SSAL	12.2
YSQQ	≤ 0.25
PRCN	≤ 0.25
RSCH	≤ 0.25
DCRN	≤ 0.25
MFPC	≤ 0.25
YLTE	≤ 0.25
MMTL	13.2
TSTL	20.7
NVTL	≤ 0.25
MATL	7.59

Variant	enrichment ratio
METL	3.99
WITL	0.966
FVLT	≤ 0.25
WYAY	≤ 0.25
KNFK	≤ 0.25
MYGA	≤ 0.25
GWFA	≤ 0.25
RSRM	≤ 0.25
GCLT	6.49
GCLA	6.8
KCLN	≤ 0.25
GCNL	≤ 0.25
GCLS	19.3
GCLN	11.5
VRSC	≤ 0.25
YKWM	≤ 0.25
NGSC	≤ 0.25
FVSC	≤ 0.25
QGSC	12
GGSC	9.93
FFSC	≤ 0.25
TGSC	20.2
FEYD	≤ 0.25
FCVK	≤ 0.25
ESKA	≤ 0.25

Variant	enrichment ratio
NEVN	≤ 0.25
VAFL	3.05
WLWC	≤ 0.25
QCNL	≤ 0.25
QCDS	≤ 0.25
QCGD	≤ 0.25
GGWL	≤ 0.25
QCWI	37.7
QCWL	13.1
VIGT	≤ 0.25
IMSW	≤ 0.25
VELA	≤ 0.25
VEWH	13.7
VEWG	18.1
VRWG	≤ 0.25
VRWH	≤ 0.25
VEWS	2.49
VEWI	12.2
VLWH	≤ 0.25
VLWG	≤ 0.25
PTWI	≤ 0.25
FAIR	≤ 0.25
IVHI	≤ 0.25
MQLF	2.66
IWYQ	≤ 0.25

Variant	enrichment ratio
ATSW	1.32
HLTG	1.04
PWLG	≤ 0.25
SCLG	12.6
NALG	0.397
GCLG	14.9
KALG	≤ 0.25
QCLG	2.4
PTLG	≤ 0.25
STLG	14.5
SPLG	≤ 0.25
SWLG	≤ 0.25
KCLG	≤ 0.25
SALG	15.9
WEVH	≤ 0.25
HANP	≤ 0.25
NMEQ	≤ 0.25
ILFS	≤ 0.25
QRWI	≤ 0.25
ISPF	≤ 0.25
CVQT	≤ 0.25
SGLG	15.5
TQLG	16.7
WQLG	≤ 0.25
SYLG	9.61

Variant	enrichment ratio
SQLG	19.1
TGLG	10.1
EQLG	≤ 0.25
FDLG	≤ 0.25
DPLG	≤ 0.25
NGLG	≤ 0.25
KQLG	≤ 0.25
FQLG	16.7
GAQK	≤ 0.25
NGQA	≤ 0.25
VMKG	≤ 0.25
ILNQ	≤ 0.25
DMSW	≤ 0.25
TCQW	≤ 0.25
LQMI	≤ 0.25
MMFL	≤ 0.25
HDFE	≤ 0.25
WLYA	≤ 0.25
KYLG	≤ 0.25
SFLG	10.9
MQLG	22
MQLA	≤ 0.25
SELG	25.3
MQWG	4.64
LEAH	0.895

Variant	enrichment ratio
TEQC	9.21
FELK	≤ 0.25
FTPI	≤ 0.25
MFEY	≤ 0.25
WMWW	≤ 0.25
KSSG	≤ 0.25
TFSG	13.9
KQSG	≤ 0.25
TSSG	14.4
YTSG	≤ 0.25
NSSG	≤ 0.25
GGSG	≤ 0.25
TTSG	19.5
HFSG	≤ 0.25
PGSG	≤ 0.25
TGSG	16.4
PFSG	≤ 0.25
MWFY	≤ 0.25
SQPK	≤ 0.25
VRWV	≤ 0.25
SYQC	≤ 0.25
RTQR	≤ 0.25
GISG	8.5
SPSG	≤ 0.25
GNSG	13.2

Variant	enrichment ratio
HCSG	≤ 0.25
TVSG	20.3
GVSG	7.26
WDLS	≤ 0.25
DAKY	≤ 0.25
NIQR	≤ 0.25
ADLG	3.46
SHLG	10.8
AILG	15.7
NHLG	≤ 0.25
AFFG	≤ 0.25
THLG	14.4
KKLG	≤ 0.25
AHLG	6.95
AFLG	15.7
AQLG	18.8
AFTG	5.35
APLG	≤ 0.25
MEPF	≤ 0.25
WCFV	≤ 0.25
GSFI	≤ 0.25
RMTQ	≤ 0.25
YEWD	≤ 0.25
LWMC	≤ 0.25
QNWS	8.87

Variant	enrichment ratio
PPKF	≤ 0.25
WPCT	≤ 0.25
SLTH	5.18
NKDQ	≤ 0.25
FHGD	≤ 0.25
FSLG	8.53
NMLG	≤ 0.25
YTLG	6.93
VRLG	≤ 0.25
DMLG	≤ 0.25
TTLG	10.6
ATLG	12.3
ASLG	18.2
TMLG	11.6
